Experimental data reported in PubChem BioAssay (NCI).
The panel holds about 83,000 compounds, 20% with a hit somewhere; the sample as a whole holds those more often.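 Cell lines were cultured in 96-well plates, exposed to a single compound concentration, and assessed for percent growth 48 hours later.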 Calls of active or inactive are those of the source. Rule for the calls: active = growth percent below 10; inactive = the rest.

Experiments:
Experiment in all cases: NCI-60 one-dose screen, 48 h (100 = growth as untreated, 0 = no growth, -100 = all killed)
Conditions in all cases: 10 µM unless noted
[1] = tested on: RPMI-8226 leukemia
[2] = tested on: OVCAR-8 ovarian
[3] = tested on: OVCAR-5 ovarian
[4] = tested on: OVCAR-4 ovarian
[5] = tested on: SK-OV-3 ovarian
[6] = tested on: IGROV1 ovarian
[7] = tested on: OVCAR-3 ovarian
[8] = tested on: HS 578T breast
[9] = tested on: NCI/ADR-RES ovarian
[10] = tested on: T-47D breast
[11] = tested on: BT-549 breast
[12] = tested on: MDA-MB-435 melanoma
[13] = tested on: SW-620 colon
[14] = tested on: MCF7 breast
[15] = tested on: HCT-116 colon
[16] = tested on: HCC-2998 colon
[17] = tested on: KM12 colon
[18] = tested on: SR leukemia

Measured: growth

O=C(O)/C=C/C(=O)c1ccc(Cl)cc1
inactive: [1] 115% | [2] 95.9% | [3] 115% | [4] 116% | [5] 107% | [6] 114% | [7] 105% | [8] 119% | [9] 109% | [10] 95.5% | [11] 98.1% | [12] 121% | [13] 108% | [14] 102% | [15] 108% | [16] 109% | [17] 106%

COc1ccc(-c2c(N)n[nH]c2-c2cc(OC)c(OC)c(OC)c2)cc1
inactive: [1] 27% | [2] 21.2% | [3] 37.5% | [4] 47.7% | [5] 15.4% | [6] 26.9% | [10] 75.1% | [11] 50.9% | [13] 21% | [14] 23% | [17] 14%
active: [7] -36.1% | [8] -8.33% | [9] -20.2% | [12] -40.7% | [15] 9.76% | [16] -2.65%

NC(=S)N/N=C(/CCN1CCCC1)CC(C1=C(O)C2=CCCCC2OC1=O)c1ccccc1 (stereo unspecified)
inactive: [1] 73.9% | [2] 88.2% | [3] 96.9% | [4] 62.2% | [5] 94.3% | [6] 52.8% | [7] 21.8% | [8] 96.7% | [9] 40.4% | [10] 47% | [11] 90.9% | [12] 90.7% | [13] 69% | [14] 14.9% | [16] 102%
active: [15] 9.46%

Oc1ccc(Cl)cc1-c1cc(-c2ccc(F)cc2)n[nH]1
inactive: [1] 28.2% | [2] 73.4% | [3] 83.6% | [4] 25.3% | [5] 74.8% | [6] 40% | [7] 49.8% | [8] 65.4% | [9] 66.4% | [10] 24.3% | [11] 84.7% | [12] 83% | [13] 75.5% | [14] 15.8% | [15] 51.5% | [16] 37.8% | [17] 37%

COc1cc(-c2nn(-c3cccc(NC(=O)Nc4ccc(Cl)c(Cl)c4)c3)cc2-c2ccncc2)ccc1Cl
active: [1] -11.6% | [2] -17.2% | [7] -10% | [8] -6.95% | [9] 0.321% | [10] 2.98% | [11] 6.23% | [12] -45.8% | [14] 1.73% | [15] 8.67% | [16] 2.84% | [17] 1.3%
inactive: [3] 38% | [4] 19.8% | [5] 11.8% | [6] 23.9% | [13] 13.4%

COc1cc(-c2nn(-c3cccc(NC(=O)Nc4ccc(Cl)c(C(F)(F)F)c4)c3)cc2-c2ccncc2)ccc1Cl
active: [1] -8.66% | [2] -19.9% | [5] 0.426% | [7] -12.4% | [8] 2.21% | [9] -0.864% | [10] 0.618% | [11] 7.16% | [12] -52.3% | [14] 0.143% | [15] 5.3% | [16] 8.88% | [17] 2.88%
inactive: [3] 35.8% | [4] 20.8% | [6] 25.6% | [13] 15.4%

Fc1ccc(Nc2nc(NCCNc3ccnc4cc(Cl)ccc34)nc(N3CCOCC3)n2)cc1
inactive: [1] 33.6% | [2] 74.7% | [3] 105% | [4] 61.1% | [5] 91.6% | [6] 75.5% | [7] 85.1% | [8] 70.2% | [9] 77.8% | [10] 83.3% | [11] 81.9% | [12] 28.2% | [13] 47.1% | [14] 55% | [15] 37.3%
active: [16] -51.2%

CCCCCCCCCCCCCCCCNC(=O)OC(C)C
inactive: [2] 63.8% | [5] 69.7% | [7] 19.5% | [8] 78.2% | [9] 65.9% | [11] 95.8% | [12] 68.5% | [13] 18.9% | [15] 20.8% | [16] 57.1%
active: [18] 1.69% | [4] -39.2% | [14] 1.73% | [17] 0.501%
